Assay results from the supplement of paper PMC3334620.
In all, about 33,000 sequences were measured (“E-score (-0.5 to 0.5)”: median about -0.016, highest 2% from about 0.32 on). The list comes from a sample in which the highest values are over-represented; it also holds similar and randomly drawn sequences.

target: T1, Stp1 (UniProt B3LFK1); test: PBM E-score (8-mer binding enrichment) (E-score (-0.5 to 0.5)); higher = stronger / more preferred TF binding; settings: protein concentration: 200 nM; construct: GST-full length
T1 sequence: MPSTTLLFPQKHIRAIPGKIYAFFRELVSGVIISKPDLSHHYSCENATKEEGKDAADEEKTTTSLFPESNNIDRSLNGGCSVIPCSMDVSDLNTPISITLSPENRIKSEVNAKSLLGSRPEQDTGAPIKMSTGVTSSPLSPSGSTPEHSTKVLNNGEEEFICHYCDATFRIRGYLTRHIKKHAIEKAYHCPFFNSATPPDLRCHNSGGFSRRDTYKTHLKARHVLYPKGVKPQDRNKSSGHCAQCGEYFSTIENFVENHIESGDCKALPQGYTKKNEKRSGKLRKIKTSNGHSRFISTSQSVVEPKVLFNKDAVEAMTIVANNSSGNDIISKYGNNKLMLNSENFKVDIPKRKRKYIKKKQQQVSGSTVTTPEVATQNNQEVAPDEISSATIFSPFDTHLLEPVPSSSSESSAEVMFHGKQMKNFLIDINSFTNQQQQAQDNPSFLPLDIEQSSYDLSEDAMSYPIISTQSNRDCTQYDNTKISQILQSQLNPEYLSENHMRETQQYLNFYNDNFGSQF
Description: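 Universal 'all 10-mer' protein binding microarrays (Agilent AMADID 015681) probed with GST-tagged S. cerevisiae TFs (full-length or DBD) made by in vitro transcription/translation (PURExpress), about 100-200 nM. Bound TF was detected with fluorescent anti-GST. Each ungapped 8-mer (which stands for itself and its reverse complement) is scored by the PBM enrichment score (E-score), a modified Wilcoxon-Mann-Whitney statistic from -0.5 to +0.5, computed with the Universal PBM Analysis Suite. Scale: above 0.35 generally sequence-specific binding.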

Sequence | PBM E-score
CTCCGCGC | 0.227
CAGCCGCA | 0.215
CCCCCTAG | -0.354
CGACAGGC | -0.0711
ACCGCCTC | -0.0359
ATGCGCCC | 0.158
AGCCTTAC | -0.022
CGGCCGTC | 0.16
CGCAGTAA | 0.0664
ACAAATGC | 0.155
GTCGTCAC | -0.0794
CATAGACA | 0.0911
AAGGCCGG | 0.128
ACCCGCGC | 0.232
ATCACTAA | 0.0331
TCCGTCCA | -0.122
ACCATCAA | -0.149
GCGCGGAA | 0.263
AGCCGTAT | 0.435
CGTGTGGC | 0.353
ATTACGGC | 0.341
CGGCACCG | 0.437
CACGCCTC | 0.205
ACGGCGTA | 0.448
CCGTGACG | 0.109
GTACGGGA | 0.0383

Sequence | PBM E-score
AGCCTCGC | 0.0691
CTTAGCCA | 0.13
CGCGATTC | 0.118
CCTGCCGC | 0.226
GGAGTACA | -0.00077
GCCGTCTA | 0.429
AGGGGGGG | -0.287
AAAACGGT | -0.0136
AAGGAGCT | -0.235
ATGCCGGA | 0.0395
AAGAGCCG | 0.336
TCGGCTAA | 0.145
CGAGGCAC | 0.384
AAAGGCTT | -0.0867
ATGGAGGC | -0.236
CGTGCCAG | 0.172
ATATGCCA | 0.153
AGGCAATA | 0.227
GTCGCGGA | -0.0678
ACTTTGTC | 0.0794
CGCCGCGC | 0.487
ACCCATAC | -0.0919
CGGCGGCA | 0.418
AATAAGGC | 0.231
GGCACGCA | 0.288
CCGCCCTA | -0.041

Sequence | PBM E-score
CCATCCAA | 0.0222
TATATATA | 0.345
AGGACCAT | -0.113
AATAGTAA | 0.0925
ATGGCAAA | 0.197
GAATCGGC | 0.268
GAAGTGAC | -0.0146
AGACACAA | 0.154
CTATGCAA | -0.0966
CCGCGCGA | 0.314
GGGAGACC | -0.355
ATGAGGAA | -0.0278
AAGGGCGT | 0.0591
ACGCCGTA | 0.471
CGACGGCC | 0.0289
CTCTGGGC | -0.215
ACGCGCTG | 0.119
GTTATAAA | 0.0721
ACGAGGCA | 0.37
ATTGCCCG | -0.0444
AGCGGCCG | 0.285
ACCCCGCT | -0.174
CGCGCCAA | 0.132
CTCCCCTC | -0.3
CACGGCGG | 0.417
CGAGGGAC | -0.245

Sequence | PBM E-score
AGCCGCAT | 0.452
CTAGAGAA | 0.23
ATCGGCTA | -0.108
CGCCTTTA | 0.129
CGGCCCAC | -0.051
AACGAGTT | -0.18
AGGCAAAC | 0.118
CCGGCTCC | -0.129
AAAGTATC | 0.118
AGATGAGG | -0.192
CGGCTTGA | 0.0356
AACGCGCG | 0.232
AATATGCG | 0.114
AGCCGCTC | 0.337
ACTCACAA | -0.0902
CCGCCTAC | -0.0313
ACGGCTAG | 0.235
CAGAGGTA | 0.062
AAGGCGGA | -0.099
CCGCCACG | 0.0257
GTTGGCAA | 0.0689
ACCGTGCT | -0.133
AGATTTCC | -0.00021
AACGCACG | 0.36
GACGCGGC | 0.466
GGCGCCCA | 0.311

Sequence | PBM E-score
CTGGCCCC | -0.311
AGCCGCCA | -0.122
AGCGCAGC | -0.112
CGCCGTCC | 0.443
GCCACGGA | 0.163
TAGGCACA | 0.132
GCACGTGC | 0.352
ATTCCTAC | 0.0636
GCAGCGGC | 0.32
CAAATTGC | 0.115
ACCGGCAA | -0.0651
CGCCGCAC | 0.478
CGGCGTGC | 0.316
AATGGTCT | -0.0756
GTCACCTA | -0.204
GCATGAGA | 0.151
CGCGGGCA | 0.175
AAAATGCA | -0.0731
CTGTCGCA | 0.00593
AATTCTCC | 0.0125
ACTCTCCC | -0.159
AAGGCGCT | 0.396
TAACCCCA | -0.336
ATTCGCCG | 0.328
CGCGCTAA | 0.227
CAGCCGTA | 0.306

Sequence | PBM E-score
ATCGGCAC | 0.297
CATACTTA | -0.00908
GACCAACC | -0.152
AGGGCGTG | -0.0356
GCGGTCCC | -0.16
CCCGTTTA | 0.185
ATTGCGCG | 0.32
ACTTCTGC | 0.0768
CGGCATCA | 0.438
AGCGCAAA | -0.0739
CAGTGGGG | -0.239
AGAGCTTG | -0.106
CGGCTCAA | 0.351
CATGATCG | -0.0196
GGCGCTAA | 0.37
CCGCGTCC | 0.296
CCGTTTAA | 0.349
CCATGCCC | -0.0806
ACGCGCAG | -0.103
AAATGCCC | -0.108
CATAGTCA | -0.195
CCGCACGC | 0.323
CCCTATCG | -0.196
CACGGGGG | -0.208
ATACCTGG | -0.284
GCAGTGCA | -0.0796

Sequence | PBM E-score
GCGCCTTA | 0.399
ACGAGGCT | 0.323
GATGGCAC | 0.196
AAGCTAAG | -0.136
AAGCCGCT | 0.265
ATCACGGA | -0.0235
CACCGCGC | 0.166
GAGTGCGA | -0.046
CCGGCGCA | 0.121
GCCTCTAA | 0.0553
CACTGGGG | -0.231
ATGCCGTG | 0.484
ACGGGGAT | -0.0326
CTGGAAAG | -0.15
CCTGGGCC | -0.181
AGAACGGA | 0.102
GGCGCGCA | 0.318
CCGTGCTC | 0.261
CCTCGGAA | -0.0641
CTGCAGGC | -0.372
